Consider 52 molecules from PubChem BioAssay AID588591 (National Center for Advancing Translational Sciences (NCATS), 2011).

Hit rate of the full screen: of about 390,000 compounds, about 4,700 (1.2%) were called active. Entries that show only a call come without a potency. Not shown: some 4% with an inconclusive outcome. Calls follow the shape of the dose curve; as a rule, active = well fitted inhibition curve with a large enough effect; inconclusive = small, poorly fitted or top-dose-only effect, or another doubt; inactive = no such curve, though single readings can be large or run the other way. The full list was thinned out, with actives kept by preference.
Potency is read from the fitted curve at half-maximal effect.

Sequence of DNA polymerase eta (Homo sapiens) (Q9Y253 whole entry, looked up): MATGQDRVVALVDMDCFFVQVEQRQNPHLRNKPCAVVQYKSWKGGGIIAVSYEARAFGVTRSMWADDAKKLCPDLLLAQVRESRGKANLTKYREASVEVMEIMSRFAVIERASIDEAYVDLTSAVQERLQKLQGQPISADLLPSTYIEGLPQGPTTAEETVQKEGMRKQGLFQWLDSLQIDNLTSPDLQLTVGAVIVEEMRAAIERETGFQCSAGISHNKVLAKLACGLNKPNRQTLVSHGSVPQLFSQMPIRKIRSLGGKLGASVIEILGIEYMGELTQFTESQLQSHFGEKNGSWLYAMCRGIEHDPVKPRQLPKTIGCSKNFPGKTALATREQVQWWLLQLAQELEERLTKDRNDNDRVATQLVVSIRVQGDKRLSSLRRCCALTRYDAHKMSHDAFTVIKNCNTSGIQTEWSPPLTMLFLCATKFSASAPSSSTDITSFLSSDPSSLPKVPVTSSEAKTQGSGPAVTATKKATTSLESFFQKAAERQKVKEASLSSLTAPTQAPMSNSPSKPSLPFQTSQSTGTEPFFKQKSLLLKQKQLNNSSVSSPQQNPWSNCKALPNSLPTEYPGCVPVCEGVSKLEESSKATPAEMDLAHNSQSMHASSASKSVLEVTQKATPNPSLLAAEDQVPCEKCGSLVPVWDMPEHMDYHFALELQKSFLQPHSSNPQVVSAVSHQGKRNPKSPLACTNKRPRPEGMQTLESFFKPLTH

In the assay the target is DNA polymerase eta (Homo sapiens) (UniProt Q9Y253). The assay can be described thus: qHTS for Inhibitors of Polymerase Eta. Conditions: recombinant Pol eta, fluorescent DNA replication assay; series mostly up to 114 µM. In outline:
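Fluorescent replication assay: 50 nM final substrate added after a 15 min room-temperature compound preincubation with 10 nM enzyme. Signal taken at 0 min and again at 10 min.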
(In qHTS, concentration-response curves come from the screen itself.)
For the molecule `O=C(NC1CCCCC1)C1CCCN(S(=O)(=O)c2ccc(Br)s2)C1` (configuration not stated), the Potency entry is “inactive”.

As to `CC(C(=O)Nc1ccc(O)c(C(=O)O)c1)N1C(=O)/C(=C/c2cccs2)SC1=S` (configuration not stated), the Potency is 79.4 µM (active). The same measure for `Cc1ccc(OCC(=O)Nc2ccc3oc(=O)ccc3c2)cc1C`: “inactive”. On to `CCOC(=O)c1ccc(NC(=O)CCS(=O)(=O)c2ccc3c(c2)oc(=O)n3C)cc1`, for which the Potency result is “inactive”. Consider `COC(=O)c1ccc2c(c1)N(CC(=O)Nc1ccc(C)c(C)c1)C(=O)c1ccccc1S2`, for which the Potency entry is “inactive”. With `COc1ccc(OC)c(-c2nc(C(N)=O)c3c(n2)n(-c2ccc4c(c2)OCO4)c(=O)n3C)c1`, the Potency result is “inactive”.

`O=C(Nc1ccc(OC(F)(F)F)cc1)C1CCCN(S(=O)(=O)c2ccc(Br)s2)C1` (configuration not stated): the Potency entry was “inactive”. Then `CC(C)(C)C1CCc2c(sc(NC(=O)c3ccccc3F)c2C(=O)N2CCCCC2)C1` (configuration not stated), with “inactive”; and `O=S(=O)(NCCc1nnc2ccc(SCc3ccc(Cl)cc3Cl)nn12)c1ccccc1`, with “inactive”; and `COc1ccc(N2C(=O)CC(Nc3ccc(F)cc3)C2=O)c([N+](=O)[O-])c1` (configuration not stated), with “inactive”. Then `Cc1ccc(-c2nnc(Nc3cccc(Br)c3)c3ccccc23)cc1S(=O)(=O)NCC1CCCO1` (configuration not stated), with “inactive”; and `CCOC(=O)c1c(C)[nH]c2c1-c1ccccc1C(=O)C2=O`, with 3.16 µM (active).

Turning to `COc1cc(Nc2nc(-c3ccc(OC)c(OC)c3)nc3ccccc23)cc(OC)c1`, the Potency entry was “inactive”. Consider `O=C(O)C1CCN(c2ccc([N+](=O)[O-])cc2[N+](=O)[O-])CC1`, for which the Potency was 25.1 µM (active). In the case of `O=C(Nc1ccc(F)cc1)c1cccnc1N1CCOCC1`, the Potency result was “inactive”. The same measure for `O=c1n(Cc2cccc(C(F)(F)F)c2)c2ccccc2c2nc(-c3ccccc3)nn12`: “inactive”; for `CCc1ccc2ncc3c(-c4ccc(C)cc4)nn(CC(=O)NCc4ccccc4)c3c2c1`: “inactive”; for `COc1ccc(OC)c2sc(N3CCN(C(=O)C4COc5ccccc5O4)CC3)nc12` (configuration not stated): “inactive”.

`Cc1csc2nc(COC(=O)c3ccccc3NC(=O)c3ccccc3Cl)cc(=O)n12`: the Potency entry is “inactive”. For `CCN(CC)S(=O)(=O)c1cc(C(=O)Nc2ccccn2)ccc1C`, the Potency result is “inactive”. On to `COc1ccc2[nH]c3c(C)c4cc[n+](C)cc4c(C)c3c2c1`, for which the Potency is 1.12 µM (active). Then `CCN(CC)Cc1nc2sc(C)c(C)c2c(=O)[nH]1`, with “inactive”; and `CC(C)(C)c1ccc(C(=O)NCC(c2ccco2)S(=O)(=O)c2ccc(F)cc2)cc1` (configuration not stated), with “inactive”. Regarding `CCOc1ccc(N(Cc2ccccc2)C(=O)c2nc(S(C)(=O)=O)ncc2Cl)cc1`, the Potency entry is “inactive”. The same measure for `COc1ccc(Cn2ccc3nc(C)c(C(=O)Nc4ccc(C)c(F)c4)cc3c2=O)cc1`: “inactive”; for `O=C(O)C1=C(C(=O)O)C2CCC1C2`: 17.8 µM (active). In the case of `Cc1ccc2nc(SCC(=O)Nc3cccc4ccccc34)nc(=O)n2c1`, the Potency entry was “inactive”. The same measure for `CCOc1ccccc1Nc1nnc(SCc2ccc(C(=O)OC)o2)s1`: “inactive”. The same measure for `COc1cc(NC(=O)CSc2nc3nc(C)c(Cc4ccc(C)cc4)c(C)n3n2)cc(OC)c1OC`: “inactive”; for `Cc1cccc(N(C)C(=O)CS(=O)(=O)c2cccc3nsnc23)c1`: “inactive”; for `N#Cc1c(N2CCCCC2)nc(N)c2c(N)nc(SCC(=O)O)cc12`: 22.4 µM (active). As to `NC1=NC(c2cc(F)cc(F)c2)n2c(nc3ccccc32)N1` (configuration not stated), the Potency result was “inactive”. As to `N#Cc1c(-c2cccs2)nc(SCC(=O)c2ccc(Br)cc2)[nH]c1=O`, the Potency was 35.5 µM (active).

Consider `CCOc1ccc(C(=O)N2CCN(CCc3ccccn3)CC2)cc1`, for which the Potency entry was “inactive”.

As for `Cc1ccc(C)c(N2CCN(C(=O)Cn3ncc4c(=O)oc5ccc(C)cc5c43)CC2)c1`, the Potency entry was “inactive”. Take `O=C(NCc1ccc(F)cc1)c1ccc2nc(N3CCCCC3)sc2c1`: the Potency result is “inactive”. As for `O=C(CCc1nc(CN2CCN(S(=O)(=O)c3ccc(Cl)cc3)CC2)no1)N1CCCCC1`, the Potency result was “inactive”. The same measure for `Cc1ccc(S(=O)(=O)N2[C@@H](c3ccccc3F)C(C(=O)O)=CC[C@H]2c2ccc(Cl)cc2)cc1`: “inactive”; for `COc1ccc(CC(=O)Nc2ccc(-c3nc4ccccc4s3)c(C)c2)cc1`: “inactive”; for `CCOc1ccccc1NC(=O)Cc1cccs1`: 44.7 µM (active). Turning to `C1=C(N2CCOCC2)/C(=C/c2nc3ccccc3[nH]2)CC1`, the Potency is 20 µM (active). For `O=C(NCc1ccccc1)C1=C[C@@H](c2ccccc2)C[C@@H](OCCCCO)O1`, the Potency result was “inactive”. The same measure for `Cc1ccc(CN(C(=O)c2ccccc2[N+](=O)[O-])c2ccccn2)cc1`: “inactive”. For `Cc1ccc(-c2cc(N)n(Cc3cccc(Cl)c3)n2)cc1`, the Potency result was “inactive”.

Take `Cc1ccc(C)c(NS(=O)(=O)c2ccc(OCC(=O)NCc3cccnc3)cc2)c1`: the Potency entry was “inactive”.

For `O=C(CN1CCN(S(=O)(=O)/C=C/c2ccccc2)CC1)NC(=O)NCc1ccco1`, the Potency was 79.4 µM (active). Take `NC(=O)CSc1nnc(NC(=O)c2ccc(Br)o2)s1`: the Potency was 20 µM (active).

Consider `O=C(CCc1ccccc1)NCCc1cccs1`, for which the Potency entry was “inactive”. The same measure for `CC(=O)c1ccc(S(=O)(=O)N2CCC(Oc3ccc(-n4cnnn4)cc3)CC2)cc1`: “inactive”; for `Cc1ccc2c(=O)c(C(=O)c3ccc(Cl)cc3)cn(CC(=O)NC3CCCCC3)c2n1`: “inactive”.

As to `CN1OC(COC(=O)c2ccc(Cl)cc2)CC1c1ccccc1` (configuration not stated), the Potency entry was “inactive”. Then `Cc1c(C(=O)NC2CCCCC2)oc2ccccc12`, with “inactive”.
